# Experimental data from PubChem BioAssay (Tox21).
# Results filed as inconclusive are left out. Entries that show only a call come without a potency. Values without a mark were called inactive. Active and inactive are the calls of the source. Calls follow the shape of the dose curve; as a rule, active = well fitted cell-killing curve with a large enough effect in the repeat runs; inconclusive = weak or mixed curves, or effect the other way; inactive = flat fitted curve, though single readings scatter.
# Assay: cAMP Responsive Elements (CRE) small molecule antagonists, cell-based qHTS assay: qHTS cell viability counter screen (AID 2060913); also: nearly all actives have a fitted effect of over 40% in size
# Conditions: CRE-bla HEK293T viability, CellTiter-Glo luminescence, 5 h; series mostly up to 92.4 µM
# Method in brief: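 CRE-bla HEK293T cells were seeded in assay medium with 10% dialyzed FBS, incubated 18 hrs at 37 C, then exposed to compounds plus 0.25 uM final NKH477 for 3 hrs. Viability was read by CellTiter-Glo luminescence after 30 min, in the same wells.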
# Potency is read from the fitted curve at half-maximal effect.
Compound,Potency,"viability change, negative = cytotoxic"
CCOC(=O)NC(O)C(Cl)(Cl)Cl (stereo not given),inactive,
COP(=S)(OC)Oc1cc(Cl)c(Cl)cc1Cl,inactive,
COCC(=O)N(c1c(C)cccc1C)[C@H](C)C(=O)OC,inactive,
O=c1ccc(=O)[nH][nH]1,inactive,
CCNc1nc(NCC)nc(SC)n1,inactive,
CC(C)(N)Cc1ccccc1Cl,inactive,
O=C(O)c1nn(Cc2ccc(Cl)cc2Cl)c2ccccc12,inactive,
C[N+](C)=CCl,inactive,
CSc1nc(N=[N+]=[N-])nc(NC(C)C)n1,inactive,
CNN,inactive,
CC(NC(C)(C)C)C(=O)c1cccc(Cl)c1 (stereo not given),inactive,
CCOP(=S)(OCC)Oc1ccc([N+](=O)[O-])cc1,inactive,
CCOP(=S)(S)OCC,inactive,
CCCN(CCC)c1c([N+](=O)[O-])cc(S(C)(=O)=O)cc1[N+](=O)[O-],inactive,
C=CCc1ccccc1O,inactive,
CCCCCCCCCCCCCCCCCCn1cc[n+](C)c1,27.1 µM (active),
CCOC(=O)CCN(SN(C)C(=O)Oc1cccc2c1OC(C)(C)C2)C(C)C,inactive,
OCCSSCCO,inactive,
C[CH2][Hg][N]1C(=O)C2C(C1=O)C1(Cl)C(Cl)=C(Cl)C2(Cl)C1(Cl)Cl (stereo not given),,-25.3% [at 18.9 µM]
Cc1ccc(N)cc1C,inactive,

Compound,Potency,"viability change, negative = cytotoxic"
CCC(Cl)[N+](=O)[O-] (stereo not given),inactive,
C1=Cc2cccc3cccc1c23,inactive,
Cc1ccc(O)c(C)c1,inactive,
C=CCOC(N)=O,inactive,
Clc1ccc(-c2ccc(Cl)c(Cl)c2Cl)c(Cl)c1Cl,inactive,
Oc1cccc2cccnc12,inactive,
CC(C)COC(=O)c1ccccc1C(=O)OCC(C)C,inactive,
Nc1ccc(N=Nc2ccc(-c3ccc(N=Nc4c(S(=O)(=O)O)cc5cc(S(=O)(=O)O)c(N=Nc6ccccc6)c(O)c5c4N)cc3)cc2)c(N)c1,inactive,
CC(Cc1ccccc1)NCCCCl (stereo not given),inactive,
CN/C(=N\[N+](=O)[O-])NCC1CCOC1 (stereo not given),inactive,
O=S(=O)(O)OOS(=O)(=O)O,inactive,
O=C(N[C@H]1CN2CCC1CC2)c1cc2ccoc2cn1,inactive,
CC(Oc1ccc(Cl)cc1Cl)C(=O)O (stereo not given),inactive,
CC(C(O)c1ccccc1)N(C)C/C=C/c1ccccc1 (stereo not given),inactive,
C=CCCl,inactive,
Oc1c(Cl)c(Cl)c(Cl)c(Cl)c1Cl,inactive,
CON(C)C(=O)Nc1ccc(Cl)cc1,inactive,
CCc1cccc(CC)c1N(COC)C(=O)CCl,inactive,
CCOC(=O)NC(C)(C)Cc1ccc(Cl)cc1,inactive,
CN1C(=O)[C@@H](NC(=O)c2cc3ccccc3[nH]2)N=C(c2ccccc2)c2ccccc21,inactive,
